Shown are actives, neighbours in structure and some others; about 2.1% of the full set was active somewhere.
U2OS ROS induce: cancer cell ROS induction; U2OS ROS induction, H2DCF-DA fluorescence; ROS induction (% of piperlongumine), % at 10 µM; 46,000 tested, 2% active; AID 624156; in the data active means ROS induction above about 79%, passing the limit was not always enough
YB-1 expression: YB-1 expression inhibition. U2OS, qRT-PCR YB-1 vs CDIP delta delta Cp, 16 h; hits give high values; zero = DMSO, each unit about twofold. delta delta Cp (YB-1 minus CDIP) (test concentration not listed). 30,000 tested, 0.37% active;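 active means delta delta Cp rounded down to an integer at or above 3, about 3 SD of DMSO wells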;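 further: higher means less YB-1 transcript or more CDIP transcript relative to DMSO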
Large screens that a line does not name were inactive.

c1ccc(C2C3=C(CCCC3)SC3=C2CCCC3)cc1	none
COc1cccc(NC(=O)Cn2ncc3c4ccccc4n(Cc4ccccc4)c3c2=O)c1	none (no result: YB-1 expression)
CSc1sc(C(=O)Sc2ccccc2)c2c1S(=O)(=O)N(C)c1ccccc1-2	none
COc1cc(CCC(=O)N2CCC=CC2=O)cc(OC)c1OC	U2OS ROS induce 137
C[C@H](c1ccccc1)N1C[C@@H](CO)OC1=O	none (no result: YB-1 expression)
S=C(Nc1ccccc1)N1CCC(c2ccccc2)=N1	none (no result: YB-1 expression)
COc1ccc([Si](C)(C)[C@@H]2[C@@H](CCO)O[C@]3(C(=O)N(Cc4ccc(NC(C)=O)cc4)c4ccccc43)[C@H]2C)cc1	U2OS ROS induce 93.2
C[C@H]1CN([C@@H](C)CO)C(=O)c2cccc(NC(=O)CCCCCC(=O)Nc3ccccc3N)c2O[C@@H]1CN(C)Cc1ccc(-c2ccccc2)cc1	U2OS ROS induce 91
COc1ccccc1-n1c(SCC(=O)Nc2ccccc2C)nc2ccc(I)cc2c1=O	none (no result: YB-1 expression)
COC(=O)c1c(C)oc2ccc(OCc3ccc(Br)cc3)cc12	none (no result: YB-1 expression)
COc1ccc(-c2nsc(SCC(=O)N3CCCC3)n2)cc1	none (no result: YB-1 expression)
COc1ccc(-c2n[nH]c(=S)n2-c2ccccc2)cc1OC	none (no result: YB-1 expression)
CCn1c(SCc2nc3ccccc3c(=O)[nH]2)nc2ccccc2c1=O	U2OS ROS induce 94.2 (no result: YB-1 expression)
C[C@H](CO)N1C[C@H](C)[C@@H](CN(C)Cc2ccc(Oc3ccccc3)cc2)Oc2ccc(NC(=O)NC3CCCCC3)cc2C1=O	U2OS ROS induce 86.8
CCN1C(=O)CC(C(=O)Nc2ccccc2)SC1=Nc1ccccc1 (stereo unspecified)	none (no result: YB-1 expression)
C[C@@H]1CN([C@H](C)CO)C(=O)Cc2cc(NC(=O)NC3CCCCC3)ccc2O[C@@H]1CN(C)Cc1ccc(-c2ccccc2)cc1	U2OS ROS induce 97.9
C=C(C)C(=O)O[C@H]1[C@H]2C(=C)C(=O)O[C@@H]2C[C@@H](C)[C@@H]2O[C@@H]2C(=O)[C@](C)(O)[C@@H]1OC(=O)C(=C)C	none
COC(=O)c1sc(S(=O)(=O)NC23CC4CC(CC(C4)C2)C3)c(C(=O)OC)c1C	none (no result: YB-1 expression)
COc1ccc(-c2cc(=O)c3ccccc3o2)cc1	none
CN(C)S(=O)(=O)c1ccc2c(c1)/C(=C/c1cc3c([nH]1)CCCC3)C(=O)N2	U2OS ROS induce 98
CC(C)Cc1ccc(C(C)c2nc3ccccc3n2C)cc1 (stereo unspecified)	none (no result: YB-1 expression)
C[C@@H]1CN([C@H](C)CO)C(=O)Cc2cc(NC(=O)NC3CCCCC3)ccc2O[C@@H]1CN(C)Cc1ccc(Oc2ccccc2)cc1	U2OS ROS induce 130.9
CCOC(=O)c1sc(SC#N)c(-c2ccccc2)c1N	none (no result: YB-1 expression)
C[C@@H]1CN([C@H](C)CO)C(=O)Cc2cc(NS(=O)(=O)c3ccc(Cl)cc3)ccc2O[C@@H]1CN(C)Cc1ccc(Oc2ccccc2)cc1	U2OS ROS induce 86
c1ccc(Oc2ncnc3sc4c(c23)CCCC4)cc1	none (no result: YB-1 expression)
CCN1C(=O)/C(=C\c2ccc(N(C)C)cc2Cl)OC1=S	U2OS ROS induce 928.5 (no result: YB-1 expression)
N#CC1=C(N)Nc2c(c(=O)oc3ccccc23)C1c1ccc(Br)cc1 (stereo unspecified)	U2OS ROS induce 81
COc1ccc(S(=O)(=O)N(C)C[C@H]2OCCCC[C@@H](C)Oc3ccc(NS(=O)(=O)c4ccc(Cl)cc4)cc3C(=O)N([C@H](C)CO)C[C@@H]2C)cc1	none
CC1=C(C(=O)OCc2ccccc2)C(c2cccc(O)c2)C2=C(CC(c3ccccc3)CC2=O)N1 (stereo unspecified)	U2OS ROS induce 183 (no result: YB-1 expression)
COC(=O)C1=C(C)Nc2ncnn2C1c1ccc(OCC(=O)N2CCOCC2)c(OC)c1 (stereo unspecified)	none (no result: YB-1 expression)
CN(CCC#N)S(=O)(=O)c1ccc2[nH]cc(C(=O)O)c(=O)c2c1	none (no result: YB-1 expression)
C[C@H](CO)N1C[C@H](C)[C@H](CN(C)C(=O)Nc2ccc3c(c2)OCO3)Oc2c(NS(=O)(=O)c3ccccc3)cccc2C1=O	U2OS ROS induce 99.7
CC(NC(=O)Cn1cccc1C(=O)c1ccccc1)C12CC3CC(CC(C3)C1)C2 (stereo unspecified)	none (no result: YB-1 expression)
O=C1O[C@H](c2ccccc2)[C@H](c2ccccc2)N2[C@H]1[C@@H](C(=O)N1CCN(c3ncccn3)CC1)[C@]1(C(=O)Nc3ccccc31)[C@H]2c1ccccc1OCCO	U2OS ROS induce 169.9
CSc1ncc(Cl)c(C(=O)Nc2c(C(=O)Nc3ccccc3)oc3ccccc23)n1	none (no result: YB-1 expression)
Cc1cc(N2CCCC2)n2c(nc3ccccc32)c1C#N	none (no result: YB-1 expression)
CCOC(=O)c1cnc(N2CCOCC2)nc1N	none
COC(=O)C(CC#Cc1ccc2c(c1)[C@]1(C(=O)N2)[C@H](c2ccccc2OCCO)N2[C@H](c3ccccc3)[C@H](c3ccccc3)OC(=O)[C@H]2[C@@H]1C(=O)N1CCN(c2ncccn2)CC1)C(=O)OC	U2OS ROS induce 99.0
